Source: PubChem BioAssay
FLuc counter = firefly luciferase modulation, counter-screen for miR-21 project; purified FLuc, Km substrates, luminescence inhibition; Potency, µM (series often up to 57.5 µM), without a hit: top-dose activity change, negative = inhibition, usual class: inhibitors; actives 6.9% (n = 360,000);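 note: plate controls were vehicle for no effect and reference inhibitor for full effect; nearly all actives have a fitted effect of over 55% in size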
Target sequence (P08659 whole entry, looked up): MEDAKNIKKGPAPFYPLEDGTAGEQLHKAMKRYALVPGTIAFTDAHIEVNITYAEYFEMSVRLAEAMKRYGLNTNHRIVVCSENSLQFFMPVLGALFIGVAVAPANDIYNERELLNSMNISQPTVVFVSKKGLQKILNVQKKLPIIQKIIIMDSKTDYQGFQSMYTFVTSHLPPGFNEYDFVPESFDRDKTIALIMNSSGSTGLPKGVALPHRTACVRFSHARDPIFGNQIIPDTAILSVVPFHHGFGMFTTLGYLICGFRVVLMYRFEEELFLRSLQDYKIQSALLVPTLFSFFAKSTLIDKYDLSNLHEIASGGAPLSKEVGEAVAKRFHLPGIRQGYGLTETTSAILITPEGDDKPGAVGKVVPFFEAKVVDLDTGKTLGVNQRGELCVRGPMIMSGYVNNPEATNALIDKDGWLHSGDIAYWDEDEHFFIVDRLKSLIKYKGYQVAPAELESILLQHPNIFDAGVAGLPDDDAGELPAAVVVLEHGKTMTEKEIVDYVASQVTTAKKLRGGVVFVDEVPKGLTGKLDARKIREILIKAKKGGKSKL
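Biochemical qHTS of compounds, final roughly 60 µM downward over six points, against 10 nM purified firefly luciferase using Km concentrations of substrates (10 uM D-luciferin, 10 uM ATP) in Tris acetate pH 7.5 buffer; luminescence output.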
Rab9 prom act = activators of Rab9 promoter; Huh7 Rab9 promoter-luciferase reporter, luminescence, 24 h; actives 2.8% (n = 320,000); Potency, µM (doses to about 9.22 µM), inactives show at the top dose activation, negative = inhibition, actives largely listed as activators; note: % of control where 0% means no effect; nearly all actives have a fitted effect of over 60% in size
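Measured in stably transfected Huh7 cells bearing a Rab9 promoter–luciferase construct: 24 h compound treatment at 37 °C, followed by luminescence detection.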
NPC1 prom act = NPC1 promoter activation. AID 485313. Potency, µM (highest dose often 9.22 µM), for inactives: at the highest dose activation, hits mostly activators. actives 2.4% (n = 320,000). Huh7 NPC1 promoter luciferase reporter, 24 h; note: % of control where 0% means no effect; nearly all actives have a fitted effect of over 60% in size
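In 1536-well qHTS, Huh7 cells harboring an NPC1 promoter–luciferase construct received compound for 24 h; activation was quantified by luminescence following luciferase reagent addition.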
uPA generation = inhibitors of cell surface uPA generation; cell surface uPA generation assay, qHTS; Potency, µM (series often up to 38.3 µM), for the others: at the highest dose activity change, negative = inhibition, most hits filed as inhibitors; actives 0.31% (n = 330,000); AID 540303; active = well fitted inhibition curve with a large enough effect; inconclusive = small, poorly fitted or top-dose-only effect; inactive = no such curve, though single readings can be large or run the other way; tested in mouse RAW 264.7 cells; note: % is set by controls: 0 for no effect and ±100 for the full control effect; nearly all actives have a fitted effect of over 55% in size
ELG1 genotox = genotoxicity induction in ELG1-luciferase HEK293T cells; HEK293T ELG1-luciferase reporter, luminescence, 16 h; Potency, µM (titrated, usually from 46 µM), for inactives: at the top dose activity change, positive = activation, actives largely listed as activators; AID 504466; actives 1.3% (n = 330,000); note: % of control where 0% means no effect; nearly all actives have a fitted effect of over 60% in size
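HEK293T cells expressing luciferase-tagged ELG1 were exposed to compound or DMSO vehicle for 16 hr at 37 °C and 5% CO2. Luciferase activity was then measured with ONE-Glo after 30 min at room temperature.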
SMN2 splice enh = increases expression of the SMN2 splice variant. HEK293 SMN2-luciferase splicing reporter, luminescence, 30-36 h. Potency, µM (doses to about 46.1 µM), for inactives: top-dose activity change, positive = activation, most hits filed as activators. actives 2.8% (n = 210,000). AID 1458; note: % of control where 0% means no effect; nearly all actives have a fitted effect of over 55% in size
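qHTS luciferase splicing reporter: luminescence rises when SMN2 exon 7 is included in transfected HEK293 cells. Compound exposure lasted 30-36 h at 37C, with 4.5 mM final sodium butyrate as control, followed by a ONE-Glo read.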
* hit, by the source's call; ? = inconclusive; . = no result given; [ ] = dose if it differs, or a comment. Rows were chosen to be rich in hits. Some 7.3% of all compounds tested hit in one or more screens of this group. Unless noted, calls come from the whole dose curve; as a rule, active = well fitted curve in the direction sought with a large enough effect; inconclusive = small, poorly fitted or top-dose-only effect, or another doubt; inactive = no such curve, though single readings can be large; an effect the other way counts as inactive or inconclusive. Potency is the fitted concentration of half-maximal effect.

SMILES	FLuc counter	Rab9 prom act	NPC1 prom act	uPA generation	ELG1 genotox	SMN2 splice enh
O=C(c1ccccc1)c1ccc2nc(Nc3ccccc3Cl)c3nncn3c2c1	3%	.	.	.	.	.
CSc1ccccc1-c1nnc(-c2ccc(Cl)cc2Cl)o1	2.1µM*	3.2µM*	?	2%	?	?
CCc1ccc(NC(=S)NCc2cccnc2)cc1	-14%	11%	-1%	-2%	-1%	.
Brc1ccc(-c2nc(-c3cccnc3)no2)o1	17µM*	2.8µM*	4µM*	-2%	?	?
Cc1ccc(CCNS(=O)(=O)c2cc(-c3cc(C)no3)ccc2C)cc1	2%	.	.	.	.	.
CCCS(=O)(=O)c1c(S(=O)(=O)CCC)c2cc(C(C)(C)C)ccn2c1C(=O)c1ccc(C)cc1	2%	.	.	.	.	1%
CCOCCCNC(=O)C(NC(=O)C1CCC(C)CC1)C(C)C (configuration not stated)	-1%	.	.	.	.	9%
CCOc1ccc2nc(NC(=O)CSc3ccc(Cl)cc3)sc2c1	?	2%	2%	3%	25%	8%
COc1ccc2c(CNCCc3cccs3)c(C(=O)O)n(Cc3ccc(F)cc3Cl)c2c1	-6%	.	.	.	.	.
Brc1ccc(-c2cn3ccccc3n2)cc1	0.76µM*	0.4µM*	0.71µM*	-12%	?	.
COc1cc(OC)cc(C(=O)Nc2ccccc2N2CCOCC2)c1	2%	4%	-1%	.	0%	-24%
CCOc1cccc2cc(-c3cn4cc(C)ccc4n3)c(=O)oc12	0.12µM*	0.56µM*	0.63µM*	-3%	?	2.8µM*
O=C(NC1CCCCCC1)C1CCN(C(=O)N2CCOc3ccc(Cl)cc32)CC1	1%	.	.	.	.	.
O=C(COC(=O)c1cc(-c2ccccc2)nc2ccccc12)NCC1CCCO1 (configuration not stated)	?	-4%	-1%	2%	-6%	4%
S=C(N/N=C/c1ccc(Br)cc1)N1CCCCC1	27µM*	0.89µM*	4µM*	-1%	?	.
COc1ccc2c(c1)CCc1c(C(=O)N3CCCc4ccccc43)noc1-2	13µM*	7%	14%	.	?	-18%
CN(C(=O)CSc1ncnc2scc(-c3ccccc3)c12)C1CCS(=O)(=O)C1 (configuration not stated)	0%	-2%	1%	-3%	3%	8%
COC(=O)c1cc(OC)c(OC)cc1NC(=O)c1ccc2c(c1)CCN2S(=O)(=O)c1ccccc1	-1%	.	.	.	.	0%
COc1ccccc1NC(=O)C1CCCN(c2ncnc3onc(-c4ccc(F)cc4)c23)C1 (configuration not stated)	0%	.	.	.	.	.
N#CC1(NC(=O)COC(=O)CNC(=O)c2sc3ccccc3c2Cl)CCCCC1	?	-3%	-3%	2%	3%	.
CCC(=O)c1ccc(O)cc1	5%	-2%	-2%	0%	2%	-17%
COc1cc2cc(C#N)c(SCC(=O)N3CCOCC3)nc2cc1OC	-1%	4%	14%	-2%	9%	13µM*
CC1=NN(c2ccc(Br)cc2)C(=O)/C1=C/c1ccc(-c2ccccc2C(=O)O)o1	27µM*	-1%	-1%	16%	-3%	.
O=C(Cn1nc2c(cc1=O)CCCC2)Nc1ccccc1C(F)(F)F	2%	.	.	.	.	.
Oc1csc(Cc2nc(-c3ccccc3F)cs2)n1	-18%	5µM*	?	-3%	-4%	?
SMILES	FLuc counter	Rab9 prom act	NPC1 prom act	uPA generation	ELG1 genotox	SMN2 splice enh
CCOc1ccc(-c2cc(C(=O)OC)[nH]n2)cc1	9.5µM*	2.2µM*	3.2µM*	-7%	?	.
O=C(O/N=C1/CCSc2ccccc21)c1ccc(F)cc1	0.34µM*	-1%	7%	.	0%	-21%
Cc1cccc(NC(=S)c2nc3ccccc3s2)c1	3µM*	?	?	1%	?	18µM*
COc1cccc(C=Nc2ccccc2C(=O)Nc2nccs2)c1OC	6%	17%	14%	10%	?	-6%
CC(C)(C)c1ccc(C(=O)NC(=S)Nc2ccc(N3CCOCC3)cc2)cc1	-9%	-4%	-7%	-3%	11%	2.8µM*
Cc1cc(C(=O)CN2CCCCC2)c(C)n1-c1ccc(F)cc1	?	?	?	3%	13%	?
